Assay results reported in PubChem BioAssay (EPA / NIEHS).
The source holds several records for some structures; these can differ, active in one and inactive in another. Calls of active or inactive are those of the source. The calls were made as follows: active = hit-call score of the fitted dose curve at least 0.9, where 1 is the maximum; inactive = score below 0.9.

Molecular target: Nuclear respiratory factor 1 (Homo sapiens) (UniProt Q16656)
Experiment: ATG_NRF1_CIS: Attagene CIS-FACTORIAL HepG2 Assay for human Nuclear Respiratory Factor 1 (NRF1) Orphan Gene (AID 2282987)
Conditions: HepG2 NRF1 cis-element reporter, Attagene multiplex; actives raise or lower the signal
Method: ATG_CIS is a cell-based, multiplexed-readout assay that uses HepG2, a human liver cell line, with measurements taken at 24 hours after chemical dosing in a 24-well plate.ATG_NRF1_CIS is one of 52 assay component(s) measured or calculated from the ATG_CIS assay. It is designed to make measurements of mRNA induction, a form of inducible reporter, as detected with fluorescence intensity signals by Reverse transcription polymerase chain reaction (RT-PCR) and Capillary electrophoresis technology.Data from the assay component ATG_NRF1_CIS was analyzed into 1 assay endpoint. This assay endpoint, ATG_NRF1_CIS, was analyzed with bidirectional fitting relative to DMSO as the negative control and baseline of activity. Using a type of inducible reporter, measures of mRNA for gain or loss-of-signal activity can be used to understand the reporter gene at the transcription factor-level as they relate to the gene NRF1. Furthermore, this assay endpoint can be referred to as a primary readout, because this assay has produced multiple assay endpoints where this one serves a reporter gene function. To generalize the intended target to other relatable targets, this assay endpoint is annotated to the dna binding intended target family, where the subfamily is nuclear respiratory factors.
Human liver HepG2 cells are transiently transfected with multiple reporter transcription units (MRTUs) in 6-well plates using FuGene 6 reagent (Roche; 3 ml FuGene/1 mg DNA). The MRTU constructs are regulated by a cis-regulating element (promoter). […] A major difference between the CIS and TRANS system is that in CIS activities of endogenous TFs are measured, whereas the TRANS assay evaluates changes in activities of exogenous, chimeric NR-Gal4 proteins. […] At the end of 24 hour incubation, total RNA was isolated using TriZol reagent (Invitrogen). The isolated RNA is then reverse-transcribed using oligo(dT) primer and Mo-MLV reverse transcriptase (Invitrogen) with DNAse I (Ambion) treatment for 30 min. The one-tenth of the produced cDNA was amplified by PCR using Taq DNA polymerase (Invitrogen) and two reporter sequence-specific primers. The PCR products were fluorescently labeled by primer extension with 6-arboxyfluorescein (6-FAM) 5'-labeled reporter sequence-specific primer (2 min at 95 C, 20 s at 68 C and 10 min at 72 C) and these products were digested with 5U of HpaI (New England Biolabs) for 2h at 37 C. The fragments were purified using Qiaquick PCR columns (Qiagen), analyzed on an ABI 3130xL genetic analyzer (Applied Biosystems) with peak positions identified by using a set of X-rhodamine (ROX)-labeled MapMarker1000 molecular weight standards (BioVentures). The raw capillary electrophoresis data was processed using Attagraph software (Attagene).

Chain of Nuclear respiratory factor 1 (Homo sapiens) (Q16656 whole entry, looked up): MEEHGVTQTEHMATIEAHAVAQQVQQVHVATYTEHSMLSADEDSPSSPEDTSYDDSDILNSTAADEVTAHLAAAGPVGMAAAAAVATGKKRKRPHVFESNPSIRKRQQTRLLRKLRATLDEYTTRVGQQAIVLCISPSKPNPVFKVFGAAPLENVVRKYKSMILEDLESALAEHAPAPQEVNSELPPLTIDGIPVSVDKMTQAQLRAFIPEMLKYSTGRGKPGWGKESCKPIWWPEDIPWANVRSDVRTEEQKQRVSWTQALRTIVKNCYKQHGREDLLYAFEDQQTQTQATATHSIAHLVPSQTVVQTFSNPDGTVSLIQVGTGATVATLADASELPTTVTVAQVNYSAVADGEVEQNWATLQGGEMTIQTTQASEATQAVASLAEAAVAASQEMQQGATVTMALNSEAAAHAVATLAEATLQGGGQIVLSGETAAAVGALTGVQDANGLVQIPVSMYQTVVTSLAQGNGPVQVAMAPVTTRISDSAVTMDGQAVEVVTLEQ

outcome, inactive:
O=C(Oc1ccccc1)c1cccc(C(=O)Oc2ccccc2)c1
CC(=O)CC(c1ccccc1)c1c(O)c2ccccc2oc1=O (stereo not given)
Cn1cnc2c1c(=O)[nH]c(=O)n2C
Nc1nc(Cl)nc2c1ncn2[C@H]1C[C@H](O)[C@@H](CO)O1
CCCCC(CC)CO (stereo not given)
CN(C)C(=O)NC1(c2ccccc2)CCN(CC[C@@]2(c3ccc(F)c(F)c3)CN(C(=O)c3ccccc3)CCO2)CC1
N[C@@H](Cc1c[nH]c2ccccc12)C(=O)O
CCN(CC)CCOc1ccc(C(=C(Cl)c2ccccc2)c2ccccc2)cc1
CC(C)c1cccc(C(C)C)c1NC(=O)NS(=O)(=O)c1cc(C(C)(C)O)co1
CCCCC(CC)COC(=O)CCCCCCCC(=O)OCC(CC)CCCC (stereo not given)
Oc1ccccc1O
CC(C)(C)c1ccccc1
CCCCCCCCCCCCCCCCO
C/C=C/c1ccc(OC)cc1
C#CC(O)C(CC)CCCC (stereo not given)
CN(C)CCCN(C)CCCN(C)C
CC1=C(C)S(=O)(=O)CCS1(=O)=O
CC(N)=O
O=[Si]=O
CS(=O)(=O)c1ccc([C@@H](C[C@H]2CCC(=O)C2)C(=O)Nc2cnccn2)cc1Cl
C/C=C/C=C/C(=O)O
CC(COCC(C)OC(=O)c1ccccc1)OC(=O)c1ccccc1 (stereo not given)
Cc1ccc(-c2cc(C(F)(F)F)nn2-c2ccc(S(N)(=O)=O)cc2)cc1
COc1ccc(OC(F)(F)F)cc1CN[C@H]1CCCN[C@H]1c1ccccc1
O=C(O)c1[nH]n(-c2ccc(S(=O)(=O)O)cc2)c(=O)c1N=Nc1ccc(S(=O)(=O)O)cc1
CN(C)CCCN1c2ccccc2Sc2ccc(Cl)cc21
NC1CCCCC1
S=c1[nH]c2ccccc2s1
CC(=O)O[C@]1(C(C)=O)CC[C@H]2[C@@H]3C=C(Cl)C4=CC(=O)[C@@H]5C[C@@H]5[C@]4(C)[C@H]3CC[C@@]21C
O=C(O)CN(CC(=O)O)CC(=O)O
CC(C)(O)c1ccc(CNC(=O)c2cccnc2Oc2ccc(F)cc2)cc1
CCCCOC(=O)CCCCC(=O)OCCCC
O=NO
O=C1O[C@H]([C@H](O)CO)C(O)=C1O
COC(=O)[C@H]1[C@H]2C[C@@H]3c4[nH]c5cc(OC)ccc5c4CCN3C[C@H]2C[C@@H](OC(=O)c2cc(OC)c(OC)c(OC)c2)[C@@H]1OC
CC(C)OC(=O)C(C)(C)Oc1ccc(C(=O)c2ccc(Cl)cc2)cc1
CCCC(=O)O

AC50, active:
CCN(CC)CCOc1ccc(C(=C(Cl)c2ccccc2)c2ccccc2)cc1 14.7 µM
CC(=O)O[C@]1(C(C)=O)CC[C@H]2[C@@H]3C=C(Cl)C4=CC(=O)[C@@H]5C[C@@H]5[C@]4(C)[C@H]3CC[C@@]21C 26.8 µM
CCC(C)N(C)C(=O)c1cc2ccccc2c(-c2ccccc2Cl)n1 (stereo not given) 63 µM
